# Source: PubChem BioAssay AID602362 (National Center for Advancing Translational Sciences (NCATS), 2012)
# This is one part of the list. Inconclusive results are not listed. The source made the active and inactive calls. Calls come from the whole dose curve; as a rule, active = well fitted inhibition curve with a large enough effect; inconclusive = small, poorly fitted or top-dose-only effect; inactive = no such curve, though single readings can be large or run the other way.
# Molecular target: 4'-phosphopantetheinyl transferase Sfp (Bacillus subtilis (strain 168)) (UniProt P39135)
# Assay: qHTS Assay for Inhibitors of Bacillus subtilis Sfp phosphopantetheinyl transferase (PPTase): Gel Based Assay
# Details: purified Sfp PPTase, gel-based product detection
# From the text: The covalent attachment of a phosphopantetheinyl (4'-PP) arm to a variety of synthases and other proteins is a key posttranslational protein modification. The 4'-PP is installed on the proteins post-translationally from coenzyme A (CoA) on a conserved serine residue by action of phosphopantetheinyl transferase (PPTase) enzymes. Phosphopantetheinylation is essential for synthase activity, and removal of the PPTase gene precludes natural product synthesis in microorganisms, or in the case of fatty acid biosynthesis, renders the organism unviable. PPTase enzymes belong to a distinct structural superfamily. Within bacteria, these enzymes are grouped into two classes based upon primary structure, the AcpS-Type and Sfp-Type PPTases. […]
# In search of small molecule Sfp-PPTase inhibitors, a fluorescence quenching assay was developed for detection of Bacillus subtilis Sfp-PPTase enzymatic activity in a miniaturized high-throughput format. […]
# In this assay, compounds were evaluated by monitoring of fluorescence transfer to whole carrier protein substrates via polyacrylamide gel electrophoresis. […]
# The SDS-PAGE based assay detects the direct incorporation of a fluorescent label into a carrier protein substrate. […] The images are analysed by fluorescent densometry using the ImageJ software package available from the NIH.
row,Structure (SMILES),Potency
1,COc1ccnc(NC(=S)N2CCN(c3ncc(C(F)(F)F)cc3Cl)CC2)c1,2140 nM (active)
2,Cc1cc(C)nc(NC(=S)N2CCN(c3ccc(Cl)cc3C(F)(F)F)CC2)c1,1070 nM (active)
